EBV LMP1 NFkB – inhibitors of Epstein-Barr LMP1-induced NF-kappaB reporter; LMP1-induced NF-kappaB luciferase reporter cells, luminescence; inhibition, % at 12.5 µM; hit rate 0.69% among 350,000; in the data active = inhibition above about 41%; inconclusive = no clear call, values can overlap the other calls;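 note: 0% = neutral control wells and 100% = reference inhibitor control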
LGR2 antag – blocks bursicon-induced cAMP signaling via Drosophila LGR2; inhibition, % at 9.99 µM; hit rate 0.35% among 380,000; AID 720647; HEK293 LGR2, CRE-luciferase, bursicon-stimulated, 4 h;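 active = drop in luminescence signal, shown as inhibition above about 50% in the replicate tests, limit read from the data, passing the limit was not always enough; inconclusive = probably only some replicates passing the limit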;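 note: agonist challenge used bursicon conditioned medium at about half maximal strength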
MITF act – activators of MITF-driven TRPM1 promoter activity in SK-MEL-5 cells; SK-MEL-5 TRPM1-promoter luciferase, 24 h; % of positive control, neutral wells = 0; activation, % at 12.5 µM; hit rate 0.75% among 300,000; AID 588334;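 active = mean activation of at least 80% with every replicate also reaching 80%; inconclusive = mean reaches 80% but some replicate falls short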;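 note: 0% = neutral control wells and 100% = parthenolide positive control wells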
TROY signal inh – inhibitors of TROY-dependent NF-kB signaling; Q293 LMP1-TROYcd NF-kB luciferase reporter, 4 h; inhibition, % at 10 µM; hit rate 0.98% among 360,000; AID 1347056;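 active = compounds whose plate-normalised and pattern-corrected inhibition of the luciferase reporter signal at the single screening dose is 50% or more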
TWEAK Fn14 block – TWEAK-Fn14 signaling inhibition; hit rate 2% among 360,000; AID 1159606; TWEAK-stimulated Fn14 reporter cells, luciferase luminescence, 8 h; inhibition, % at 10 µM; in the data active = inhibition above about 50%
TRPM1 prom inh – inhibitors of MITF-driven TRPM1 promoter in melanoma cells. SK-MEL-5 TRPM1 promoter luciferase, 24 h. inhibition, % at 12.5 µM. hit rate 0.83% among 330,000;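 active = mean inhibition across replicates of 60% or more, whatever share of single replicates reaches that level; inconclusive = some that reach 60%, reason not given; inactive = mean inhibition across replicates below 60%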
An asterisk follows results filed as active. Shown are actives, neighbours in structure and some others; about 3% of the full set was active somewhere.

`N#Cc1ccc(NC(=O)Nc2ccc(Cl)cc2)cc1` gave EBV LMP1 NFkB 10, TROY signal inh 26, TWEAK Fn14 block 63* and TRPM1 prom inh 2.
`O=C(C[C@@H]1C[C@@H]2c3cc(NC(=O)C4CCOCC4)ccc3O[C@@H]2[C@@H](CO)O1)NCC1CC1` gave LGR2 antag 9.
`CCOC(=O)c1ccc(NC(=O)c2nc[nH]c2C(=O)NCCNC(=O)c2[nH]cnc2C(=O)Nc2ccc(C(=O)OCC)cc2)cc1` gave EBV LMP1 NFkB 4, LGR2 antag -1, MITF act -100, TROY signal inh 3, TWEAK Fn14 block 6 and TRPM1 prom inh 100*.
CCCCOC(=O)c1ccc(NC(=S)N2CCN(c3ncc4c(=O)c(C(=O)O)cn(CC)c4n3)CC2)cc1 was read as EBV LMP1 NFkB -3, LGR2 antag -7, MITF act -42, TROY signal inh 27, TWEAK Fn14 block 63* and TRPM1 prom inh 43.
O=C(Nc1ccc(Cl)c(C(F)(F)F)c1)c1ccncc1 was read as EBV LMP1 NFkB -15, LGR2 antag -20, MITF act 6, TROY signal inh 7, TWEAK Fn14 block 13 and TRPM1 prom inh 0.
Screening COc1cc(C(=O)Nc2nc(-c3ccc(F)cc3)cs2)ccc1OCC(=O)N1CCOCC1 returned EBV LMP1 NFkB 23, LGR2 antag 23, MITF act -18, TROY signal inh 33, TWEAK Fn14 block 30 and TRPM1 prom inh 19.
Screening Cc1ccc(NC(=O)c2cc3ccccc3o2)cc1Cl returned EBV LMP1 NFkB -59, LGR2 antag -72, MITF act 104*, TROY signal inh -72, TWEAK Fn14 block -14 and TRPM1 prom inh -105.
`Nc1ccc(-c2cc3ccccc3oc2=O)cc1` gave EBV LMP1 NFkB 58*, LGR2 antag 3, MITF act -94, TROY signal inh 60*, TWEAK Fn14 block 82* and TRPM1 prom inh 94*.
`Cc1ccc(C(=O)N/C(=C\c2ccc(-c3ccccc3[N+](=O)[O-])o2)C(=O)NCCN(C)C)cc1` gave EBV LMP1 NFkB -2, LGR2 antag 10, MITF act -77, TROY signal inh 3, TWEAK Fn14 block 16 and TRPM1 prom inh 77*.
O=C(CCN1C(=O)C2C3C=CC(C3)C2C1=O)N1CCN(c2ccccc2F)CC1 (stereo unspecified) was read as EBV LMP1 NFkB 10, MITF act 0, TROY signal inh -9, TWEAK Fn14 block -12 and TRPM1 prom inh 2.
`Cc1nnsc1C(=O)N/N=C/c1ccc2ccccc2c1O` gave EBV LMP1 NFkB 48*, LGR2 antag -3, MITF act -68, TROY signal inh 26, TWEAK Fn14 block 54* and TRPM1 prom inh 69*.
Screening CCOc1c(Cl)cc(CNc2ccc(N3CCCC3)cc2)cc1OC returned EBV LMP1 NFkB 0, LGR2 antag -6, MITF act -3, TROY signal inh -5, TWEAK Fn14 block 56* and TRPM1 prom inh 2.
Screening O=C(N/N=C/c1ccc(O)cc1O)c1ccncc1 returned EBV LMP1 NFkB 17, LGR2 antag 8, MITF act -34, TROY signal inh -4, TWEAK Fn14 block -14 and TRPM1 prom inh 32.
CO[C@H]1CN(C)C(=O)c2cc(NC(C)=O)ccc2OC[C@@H](C)N(Cc2ccc(F)cc2)C[C@@H]1C was read as LGR2 antag -11.
Screening Cc1cccc(C(=O)N(Cc2ccco2)c2c(N)n(Cc3ccccc3)c(=O)[nH]c2=O)c1 returned EBV LMP1 NFkB 68*, LGR2 antag -6, MITF act -7, TROY signal inh -9, TWEAK Fn14 block 5 and TRPM1 prom inh 5.
Screening COc1ccc(NC(=O)CSc2nc3c(sc4ccccc43)c(=O)n2CCCN2CCCC2)cc1 returned EBV LMP1 NFkB 2, MITF act -83, TROY signal inh -42, TWEAK Fn14 block -19 and TRPM1 prom inh 83*.
For C[C@@H]1CN([C@H](C)CO)C(=O)c2cccc(NC(=O)Nc3ccc4c(c3)OCO4)c2O[C@H]1CN(C)CC1CCCCC1 the results were LGR2 antag -18.
COc1ccccc1-c1cn(CC[C@@H]2CC[C@H](NC(=O)C3CC3)[C@H](CO)O2)nn1 was read as LGR2 antag -6.
For CCOc1ccc(Nc2nc(N)c3ccccc3n2)cc1 the results were EBV LMP1 NFkB 53*, LGR2 antag 96*, TROY signal inh 61*, TWEAK Fn14 block 92* and TRPM1 prom inh 36.
`CC(=O)N(C)C[C@@H]1Oc2ncc(-c3cccc(F)c3)cc2C(=O)N([C@@H](C)CO)C[C@@H]1C` gave LGR2 antag 3.
For N=C1S/C(=C\c2ccccc2)C(=O)N1c1ccc(F)cc1 the results were EBV LMP1 NFkB 67*, LGR2 antag -60, MITF act 5, TROY signal inh -3, TWEAK Fn14 block -24 and TRPM1 prom inh -11.
For O=C(C[C@H]1C=C[C@H](NC(=O)Nc2ccc3c(c2)OCO3)[C@@H](CO)O1)NCc1ccc(F)cc1 the results were LGR2 antag 20.
`CC(C)(C)[S@@](=O)N1Cc2cc(C(=O)NCCc3ccncc3)nc(-c3cccc(-c4ccccc4)c3)c2[C@H]1CCO` gave LGR2 antag -21.
O=C1CC(N2CCN(c3ccccc3)CC2)C(=O)N1c1ccc2c(c1)OCCO2 (stereo unspecified) was read as EBV LMP1 NFkB 1, MITF act 0, TROY signal inh 51*, TWEAK Fn14 block 30 and TRPM1 prom inh 1.
CO[C@@H]1CN(C)C(=O)c2ccc(NC(=O)c3ccc(F)cc3)cc2OC[C@H](C)N(C(=O)CN(C)C)C[C@H]1C was read as LGR2 antag 3.
Screening COc1ccccc1-c1ccc2n(c1=O)C[C@H]1[C@H](CO)[C@@H](C(=O)NC3CCC3)N(C(=O)C3CCC3)[C@@H]21 returned LGR2 antag 12.
`C[C@@H](NC(=O)[C@H]1[C@H](CO)[C@H]2Cn3c(cccc3=O)[C@H]2N1CC1CCCCC1)c1ccccc1` gave LGR2 antag -2.
For C[C@@H]1CN([C@H](C)CO)C(=O)c2cc(-c3ccccc3F)cnc2O[C@@H]1CN(C)Cc1ccccc1 the results were LGR2 antag -12.
CN(C)CCNC(=O)/C(=C/c1ccc(-c2cccc([N+](=O)[O-])c2)o1)NC(=O)c1ccccc1 was read as EBV LMP1 NFkB 10, LGR2 antag -6, MITF act 6, TROY signal inh -6, TWEAK Fn14 block -4 and TRPM1 prom inh -1.
For C[C@H](CO)N1C[C@H](C)[C@@H](CN(C)C(=O)c2ccc(F)cc2)Oc2ncc(-c3ccncc3)cc2C1=O the results were LGR2 antag 7.
`O=C(COC(=O)CN1C(=O)C2CCCCC2C1=O)NC1CCS(=O)(=O)C1` (stereo unspecified) gave EBV LMP1 NFkB -5, LGR2 antag 6, MITF act -9, TROY signal inh 16, TWEAK Fn14 block -1 and TRPM1 prom inh 6.

High-throughput results: PubChem, several laboratories
